High-throughput results (PubChem)
The list is not random: actives were taken first. Their share in the collection is about 27%.
CYP2C19 inh – blockers of cytochrome P450 2C19 activity – biochemical, luminescence, ADME assay, primary screen | actives 21% (n = 96,000) | CYP2C19 Supersomes, luciferin-H EGE luminescence, 30 min | inhibition, % at 5 µM | AID 778, 2007 | P33261;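 active means CYP2C19 inhibition above a set limit at 5 µM in the primary screen, cut at about 50% in these data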;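 further: plate controls were negative control wells for no effect and 2.5 mM tranylcypromine positive control for full effect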
CYP2C9 activ – human CYP2C9 activators, primary screen, biochemical, luminescence; Cytochrome P450 2C9 (Homo sapiens), P11712; recombinant CYP2C9, luciferin-H conversion; active compounds read high; factor 1 = untreated enzyme, 0 = blocked; activation factor at 5 µM; actives 1.4% (n = 96,000);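 active means activation factor of 2 or more for CYP2C9 at a 5 µM dose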;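 further: 0 = sulfaphenazole-blocked wells and 1 = vehicle-only wells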
sEH inh – soluble epoxide hydrolase inhibitors, primary screen, biochemical, human sEH. Bifunctional epoxide hydrolase 2 (Homo sapiens), P34913. recombinant human sEH enzymatic activity assay. inhibition, % at 2 µM. actives 0.34% (n = 91,000). AID 707, 2007; in the data active means inhibition above about 80%
Target sequence (P34913 whole entry, looked up): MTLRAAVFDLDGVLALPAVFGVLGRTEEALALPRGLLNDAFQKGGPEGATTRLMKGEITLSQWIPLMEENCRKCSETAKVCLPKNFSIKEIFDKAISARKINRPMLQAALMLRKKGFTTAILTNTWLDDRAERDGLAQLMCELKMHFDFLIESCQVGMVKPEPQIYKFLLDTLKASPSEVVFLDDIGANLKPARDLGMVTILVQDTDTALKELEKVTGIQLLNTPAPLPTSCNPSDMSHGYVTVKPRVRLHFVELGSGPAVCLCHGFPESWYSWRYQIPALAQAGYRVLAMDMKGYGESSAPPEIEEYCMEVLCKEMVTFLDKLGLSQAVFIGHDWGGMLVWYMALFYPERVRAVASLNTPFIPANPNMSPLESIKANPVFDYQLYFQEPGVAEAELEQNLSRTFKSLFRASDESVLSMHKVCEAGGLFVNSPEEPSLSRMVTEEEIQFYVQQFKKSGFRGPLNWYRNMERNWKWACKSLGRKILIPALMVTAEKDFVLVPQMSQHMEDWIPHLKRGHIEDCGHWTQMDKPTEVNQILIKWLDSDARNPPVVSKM
CYP2C19 act – human CYP2C19 activators, primary screen, biochemical, luminescence. Cytochrome P450 2C19 (Homo sapiens), P33261. recombinant CYP2C19, luciferin-H EGE luminescence; active compounds read high; 0 = fully inhibited enzyme, 1 = untreated enzyme. activation factor at 5 µM. 96,000 tested, under 10 active;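 active means activation factor of at least 2 at 5 µM in the primary screen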;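 further: 0 = wells with 2.5 mM tranylcypromine and 1 = vehicle-only wells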
sEH activator – soluble epoxide hydrolase activators, primary screen, biochemical, human sEH; Bifunctional epoxide hydrolase 2 (Homo sapiens), P34913; purified human sEH enzymatic activity, activator screen; activation, % at 2 µM; actives 0.04% (n = 91,000); AID 717, 2007; in the data active means activation above about 37%
CYP2C9 inh – blockers of cytochrome P450 2C9 activity – biochemical, luminescence, ADME assay, primary screen; CYP2C9 Supersomes, luciferin-H conversion; inhibition, % at 5 µM; actives 20% (n = 96,000); AID 777, 2007;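 active means blocking of liver enzyme CYP2C9 beyond about 50% at 5 µM, limit read from the data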
Numbers without * were called inactive; . = no result shown.

SMILES | CYP2C19 inh | CYP2C9 activ | sEH inh | CYP2C19 act | sEH activator | CYP2C9 inh
CCc1cc(OCCCSc2nc(C)cc(=O)[nH]2)ccc1Cl | 70* | 0.9 | 6 | 0.3 | -4 | 9
CC1C(C(=O)Nc2ccccc2)CCCC1(C)C(=O)O (centres undefined) | -5 | 0.9 | 6 | 1 | -5 | 10
O=C(CSc1ncnc2c1oc1ccccc12)Nc1cccc(Cl)c1 | 32 | 0.4 | 34 | 0.7 | -34 | 60*
COc1ccc(-c2cc(C(F)(F)F)nc(SCC(=O)NCc3ccco3)n2)cc1OC | . | . | 2 | . | -6 | .
Cc1csc(NC(=O)Cn2cnnn2)n1 | -8 | 1.1 | 2 | 1.1 | 2 | -13
Cn1nc(CC(=O)Nc2cccc3ncccc23)c2ccccc2c1=O | -12 | 1.1 | 1 | 1.1 | 0 | -7
COc1ccc(OC)c(Nc2nc(-c3sc(N)nc3C)cs2)c1 | 53* | 0.3 | -4 | 0.5 | 4 | 73*
CN(C(=O)CCN1C(=O)C(C)(C)Nc2ccccc21)c1ccccc1 | 76* | 0.7 | 4 | 0.2 | 0 | 29
CCOC(=O)c1ccc(NC(=O)CCc2nc(-c3ccc(C)cc3)no2)cc1 | 70* | 0.1 | -3 | 0.3 | 5 | 94*
CCOC(=O)n1c(=O)n(Cc2ccccc2Cl)c2ccccc21 | 85* | 0.5 | -12 | 0.2 | 12 | 48
CCOc1ccc(CNn2nnnc2N)cc1 | 4 | 1 | 4 | 1 | -3 | 2
COCCCn1cnnc1SCC(=O)Nc1ccc(S(=O)(=O)N2CCCC2)cc1 | 18 | 0.8 | -9 | 0.8 | 12 | 19
CCC(C)(C)n1nnnc1C(CC(C)C)N1CCC(C(N)=O)CC1 (centres undefined) | -2 | 0.8 | . | 1 | . | 17
O=C(Nc1ccc(N2CCCCC2)c(Cl)c1)c1ncn[nH]1 | 10 | 1.1 | . | 0.9 | . | -8
CCCC1CCc2c(c3ccccc3[nH]c2=O)O1 (centres undefined) | 42 | 0.8 | -15 | 0.6 | 18 | 25
O=C(NCc1ccccc1)NS(=O)(=O)c1ccccc1Cl | -18 | 0.6 | . | 1.2 | . | 37
Cc1ccccc1CSCCNC(=O)CN(c1ccc2c(c1)OCO2)S(C)(=O)=O | 64* | 0.4 | 4 | 0.4 | -1 | 56*
CCCOc1ccc([N+](=O)[O-])cc1C1NC(=S)NC(c2ccccc2)=C1C(=O)OCC (centres undefined) | 20 | 0.3 | 4 | 0.8 | -5 | 67*
N#Cc1c(-c2ccco2)nc(SCC(=O)Nc2ccc(S(N)(=O)=O)cc2)[nH]c1=O | -9 | 0.5 | -9 | 1.1 | 8 | 50*
Cc1sc2ncnc(Sc3nnnn3-c3ccccc3)c2c1C | 56* | 0.8 | 8 | 0.4 | -9 | 23
CCSc1ccc(NC(=O)c2cccnc2)cc1 | -2 | 0.9 | 44 | 1 | -44 | 12
CC(C)[C@H](N)c1nnc(SC/C=C/c2ccccc2)o1 | 82* | 0.8 | -3 | 0.2 | 3 | 16
COc1cc2[nH]c(=O)c(C(=O)NCCCN3CCCCC3)c(O)c2cc1OC | 52* | 0.7 | -8 | 0.5 | 8 | 28
CCCc1cc(C(=O)O)c2ccccc2n1 | -14 | 1 | -8 | 1.1 | 5 | -5
O=C(NCc1ccccc1)C(c1cccnc1)N(Cc1ccco1)C(=O)c1ccccn1 (centres undefined) | 8 | 0.7 | 6 | 0.9 | -7 | 32
SMILES | CYP2C19 inh | CYP2C9 activ | sEH inh | CYP2C19 act | sEH activator | CYP2C9 inh
Cc1cc2n(n1)C(c1ccsc1)Nc1ccccc1-2 (centres undefined) | 61* | 0.4 | -2 | 0.4 | 3 | 56*
COc1ccc(CCNC(=O)CSc2nc(N)c(C#N)c(-c3cccs3)c2C#N)cc1OC | 38 | 0.6 | 16 | 0.6 | -13 | 36
CSc1nc(N(C)NC(=O)c2ccc(Cl)cc2)c2ccccc2n1 | 0 | 0.8 | 8 | 1 | -7 | 17
O=C(Cn1c(-c2cncs2)nc2ccccc21)NCCc1ccccc1 | 91* | 0.5 | 6 | 0.1 | -6 | 53*
Cc1nc2ccccc2c(=O)n1NC(=O)Cc1ccc(Br)cc1 | 40 | 0.2 | . | 0.6 | . | 85*
O=c1c2cc(N3CCOCC3)ccc2[nH]c(=S)n1Cc1ccco1 | 28 | 0.5 | . | 0.7 | . | 53*
Cc1cccc(N(C)S(=O)(=O)c2ccc3c(c2)CCC(=O)N3)c1 | 28 | 0.9 | 2 | 0.7 | -4 | 6
CC#CCNCc1ccccc1 | -17 | 1.1 | -10 | 1.2 | 7 | -8
COc1ccc2c(Cl)c(C(=O)NCCCn3ccnc3)sc2c1Cl | 88* | 0.1 | 29 | 0.1 | -30 | 88*
CC(=O)Oc1c(S(=O)(=O)c2ccccc2)c(C)nn1C(C)(C)C | 86* | 0.9 | 4 | 0.1 | -1 | 7
CCOC(=O)CNC(=O)CSc1nnnn1-c1ccc(C)c(C)c1 | 17 | 2.6* | -4 | 0.8 | 4 | -163
CCc1nc(SCC(=O)N2CCN(C(=O)c3ccco3)CC2)c2c3c(sc2n1)CCCC3 | 11 | 0.4 | . | 0.9 | . | 59*
Cc1noc(C)c1S(=O)(=O)Nc1ccc(C(=O)N2CCc3ccccc3C2)cc1 | 13 | 0.4 | 2 | 0.9 | -1 | 59*
CC(c1ccco1)N(C(=O)Nc1ccc(Cl)cc1)c1ccccn1 (centres undefined) | 85* | 0.4 | 18 | 0.2 | -16 | 56*
O=C(NCc1ccco1)c1ccc(Cn2c(=O)c3ccccc3n(Cc3cccc(F)c3)c2=O)cc1 | 80* | 0.4 | 10 | 0.2 | -12 | 61*
CCOc1ccc2nc(NC(=O)C3CCN(c4cnccn4)CC3)sc2c1 | -4 | 1 | 0 | 1 | -1 | -4
CN(C)c1nc(NCc2ccccc2)nc(Oc2ccc(=O)[nH]n2)n1 | 60* | 0.9 | 6 | 0.4 | -6 | 14
COc1ccc(S(=O)(=O)N2CCN(C(=O)c3c(-c4ccccc4)noc3C)CC2)cc1 | 39 | 0.9 | 2 | 0.6 | -1 | 14
Cc1cc(C(=O)NCc2cc(C)n(C)n2)sc1-c1ccccc1 | 59* | 0.9 | 72 | 0.4 | -71 | 9
Nc1nc(NCc2c(F)cccc2Cl)nn1-c1ccccc1 | 29 | 1 | 8 | 0.7 | -9 | -2
Cc1c(C(=O)OC2CCCC2C)[nH]c2c1C(=O)CCC2 (centres undefined) | 5 | 0.5 | . | 1 | . | 54*
Cc1cc(NC2CCCCC2)nc(N2CCOCC2)n1 | 7 | 0.9 | 1 | 0.9 | -2 | 11
Cc1cc(/C=N\O)c(C)n1-c1ccncc1 | 14 | 1.1 | 3 | 0.9 | -1 | -14
